Rows were chosen to be rich in hits. Some 9.9% of all compounds tested hit in one or more screens of this group.
HPGD block: HPGD (human) dehydrogenase inhibition. P15428. purified HPGD, NADH fluorescence kinetic, PGE2 substrate. Potency, µM, for inactives: at the top dose activity change, negative = inhibition, most hits filed as inhibitors. hit rate 4.3% among 150,000
Target sequence (P15428 whole entry, looked up): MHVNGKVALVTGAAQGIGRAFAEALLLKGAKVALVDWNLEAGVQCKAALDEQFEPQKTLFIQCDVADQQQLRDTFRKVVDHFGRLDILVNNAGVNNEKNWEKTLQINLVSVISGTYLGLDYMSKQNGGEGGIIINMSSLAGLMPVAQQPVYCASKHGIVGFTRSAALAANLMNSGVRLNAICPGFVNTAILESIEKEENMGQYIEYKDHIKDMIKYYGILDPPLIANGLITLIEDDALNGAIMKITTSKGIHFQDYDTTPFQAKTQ
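NADH formation kinetics: reaction with 30 uM PGE2 and 1 mM NAD+ (final), 20 nM enzyme, Tris-HCl pH 8 with Tween 20, after 15 min compound preincubation at room temperature. Fluorescence change, last versus first of five reads.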
Tau fluor counter: counter-screen for tau fibril formation inhibitors | tau K18 P301L Alexa594 fluorescence, heparin fibrillization | Potency, µM (titrated, usually from 57.7 µM), inactives show at the top dose activity change, negative = decrease | hit rate 0.93% among 280,000 | AID 1463; active = well fitted curve in the direction sought with a large enough effect; inconclusive = small, poorly fitted or top-dose-only effect, or another doubt; inactive = no such curve, though single readings can be large; an effect the other way counts as inactive or inconclusive; note: nearly all actives have a fitted effect of over 55% in size
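Human K18 P301L tau (15 uM unlabeled plus 0.24 uM Alexa 594-labeled, final) in 100 mM sodium acetate pH 7 was mixed with compound and 20 uM heparin and incubated 6 hr at 37 C.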
Tau fibril ThT: blocks human tau fibril formation measured by thioflavin T; P10636; recombinant tau K18 P301L (four-repeat tau fragment), heparin-induced fibrillization, ThT fluorescence; Potency, µM (series often up to 57.4 µM), for inactives: at the highest dose activity, negative = inhibition, hits mostly inhibitors; hit rate 2.1% among 270,000; AID 1460; active = well fitted curve in the direction sought with a large enough effect; inconclusive = small, poorly fitted or top-dose-only effect, or another doubt; inactive = no such curve, though single readings can be large; an effect the other way counts as inactive or inconclusive; note: nearly all actives have a fitted effect of over 55% in size
Target sequence (P10636 561-689 P618L limits assumed): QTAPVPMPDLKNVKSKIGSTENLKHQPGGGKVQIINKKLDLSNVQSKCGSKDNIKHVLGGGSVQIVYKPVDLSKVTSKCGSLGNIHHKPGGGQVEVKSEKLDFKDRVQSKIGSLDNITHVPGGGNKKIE
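Heparin-induced fibrillization of the P301L-mutant K18 repeat-domain fragment of human tau was followed by ThT binding in quantitative high-throughput format.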
ALDH1A1 inh: ALDH1A1 (human) enzyme inhibition. P00352. Purified ALDH1A1, NADH fluorescence, propionaldehyde substrate. AID 1030. Potency, µM (highest dose often 75.3 µM), for the others: top-dose activity, negative = inhibition, actives largely listed as inhibitors. hit rate 7.3% among 220,000;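 note: plate controls were no enzyme wells and a reference inhibitor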
JMJD2E inh: blocks human JMJD2E demethylase activity; B2RXH2; JMJD2E catalytic domain, FDH-coupled NADH fluorescence (FDH is formaldehyde dehydrogenase); Potency, µM (top dose mostly 57.1 µM), for the others: at the highest dose activity change, negative = inhibition, hits mostly inhibitors; hit rate 1.6% among 230,000;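 note: 0% = wells with enzyme and -100% = buffer wells without enzyme; nearly all actives have a fitted effect of over 50% in size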
Tau FP inhib: tau fibrillization inhibition (FP) | Potency, µM (doses to about 57.7 µM), for the others: at the highest dose activity, negative = inhibition, actives largely listed as inhibitors | AID 1468 | hit rate 0.39% among 280,000 | P10636 | K18 P301L tau heparin fibrillization, Alexa594 FP, 6 h; active = well fitted curve in the direction sought with a large enough effect; inconclusive = small, poorly fitted or top-dose-only effect, or another doubt; inactive = no such curve, though single readings can be large; an effect the other way counts as inactive or inconclusive; note: nearly all actives have a fitted effect of over 55% in size
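Compound effects on tau fibrillization are measured by Alexa 594 fluorescence polarization (ex 555, em 632 nm). K18 P301L tau is used at 15 uM with 0.24 uM labeled tracer, and 20 uM heparin induces aggregation over 6 hr at 37 C.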
Starred values were filed as active, the others as inactive; ! = repeats disagree; [ ] = remark or other dose. Unless noted, calls come from the whole dose curve; as a rule, active = well fitted inhibition curve with a large enough effect (not every such curve was filed as active); inconclusive = small, poorly fitted or top-dose-only effect, or another doubt; inactive = no such curve, though single readings can be large or run the other way. Unless noted, % is set by controls: 0 for no effect and ±100 for the full control effect; potency is the fitted concentration of half-maximal effect.

`Cc1ccc(S(=O)(=O)ON=C2CCN(S(=O)(=O)c3ccccc3)CC2)cc1` gave HPGD block -7%, Tau fluor counter 4%, Tau fibril ThT 12%, ALDH1A1 inh -5%, JMJD2E inh -1% and Tau FP inhib 6%.
`COCCn1nnnc1C(c1cc2ccc(C)cc2[nH]c1=O)N(Cc1ccco1)Cc1cccs1` (stereo not given) gave HPGD block -16%, Tau fluor counter -11%, Tau fibril ThT -15%, ALDH1A1 inh 18µM*, JMJD2E inh -11% and Tau FP inhib 5%.
`COc1ccc(Cn2c(=S)[nH]c3cc(OC)c(OC)cc3c2=O)cc1` gave Tau fluor counter 6%, Tau fibril ThT 9%, ALDH1A1 inh -11%, JMJD2E inh -3% and Tau FP inhib 9%.
`Cc1ccc(C(=O)C2=C(O)C(=O)N(c3ncccn3)C2c2cccc(Cl)c2)o1` (stereo not given) gave HPGD block -12%, Tau fluor counter 3%, Tau fibril ThT 1%, ALDH1A1 inh 13µM*, JMJD2E inh -12% and Tau FP inhib 4%.
Screening O=c1c2sc3ccccc3c2n(Cc2cccc(Cl)c2)c(=O)n1Cc1ccc(F)cc1 returned Tau fluor counter -12%, Tau fibril ThT -3% and Tau FP inhib -18%.
`Cc1cc(C)n(-c2nc3ccccc3nc2Nc2ccc(Cl)cc2Cl)n1` gave Tau fluor counter -14%, Tau fibril ThT -7% and Tau FP inhib -8%.
For N#Cc1cc(-c2ccccc2)cnc1Cl the results were HPGD block -15%, Tau fluor counter -13%, Tau fibril ThT -11%, ALDH1A1 inh 3.5µM*, JMJD2E inh 2% and Tau FP inhib 0%.
`Cc1cc(O)c(C(C)C)cc1NC(=O)c1ccccc1Cl` gave HPGD block -3%, Tau fluor counter -9%, Tau fibril ThT -6%, ALDH1A1 inh inconclusive, JMJD2E inh 0% and Tau FP inhib -6%.
Screening O=C(NCCCn1ccnc1)C(=O)c1c[nH]c2ccccc12 returned Tau fluor counter 0%, Tau fibril ThT 1%, ALDH1A1 inh 3%, JMJD2E inh 7% and Tau FP inhib 5%.
Screening Cc1ccc(NC(=O)CCn2ccc([N+](=O)[O-])n2)nc1 returned HPGD block -17%, Tau fluor counter -6%, Tau fibril ThT -15%, ALDH1A1 inh inconclusive, JMJD2E inh -4% and Tau FP inhib -11%.
`COc1cccc(C(=O)NC(=S)Nc2ccc3oc(=O)ccc3c2)c1` gave Tau fluor counter -9%, Tau fibril ThT -10%, ALDH1A1 inh 1.4µM*, JMJD2E inh 2% and Tau FP inhib -6%.
Screening Cc1c(/C=C/C(=O)c2ccccc2O)cnn1C returned HPGD block -8%, Tau fluor counter -5%, Tau fibril ThT inconclusive, ALDH1A1 inh -1%, JMJD2E inh inconclusive and Tau FP inhib -2%.
CN(CC(=O)O)Cc1c[nH]c2ccccc12 was read as HPGD block -2% and ALDH1A1 inh 19%[13.5 µM].
Screening COc1cc(/C=C/C(=O)c2c(O)ccc3c(C)cc(=O)oc23)ccc1O returned HPGD block -19%, Tau fluor counter -21%, Tau fibril ThT 16µM*, ALDH1A1 inh -3%, JMJD2E inh -10% and Tau FP inhib -3%.
Screening CCC(=O)N(CCC(c1ccccc1)c1ccco1)Cc1cccs1 (stereo not given) returned HPGD block -20%, Tau fluor counter -14%, Tau fibril ThT inconclusive, ALDH1A1 inh 8.9µM*, JMJD2E inh -3% and Tau FP inhib -4%.

Assay outcomes (PubChem)
